# Test results published in PubChem BioAssay.
# The source made the active and inactive calls. Unless noted, how the calls were made is not given here.
# Columns and labels:
# [1] = system: XIP peptide (Xip251-270) binding; test: XIP fragment 251-270 binding compounds – biochemical, small-molecule microarray, fluorescence 635/667 nm, 0.1 µg/mL protein, primary screen (AID 1182); details: fluorescent protein binding, 635 nm, higher = more signal, called active from +8 up or from −8 down
# XIP peptide (Xip251-270) = test: compounds binding XIP fragment 251-270 – biochemical, small-molecule microarray, fluorescence 635/667 nm, 0.5 µg/mL protein, primary screen (AID 1183); details: fluorescence 635 nm, higher = more signal
# [2] = blood-stage malaria parasite viability loss – strain 3D7, DAPI fluorescence, 100 nL, primary screen (AID 1184);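 further: parasites grown inside human red blood cells in medium with human serum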; details: P. falciparum 3D7 growth, 3 d, higher = more signal
# [3] = biological target: Homeobox protein Hox-A13 (Mus musculus) (UniProt Q62424); test: disruptors of Hoxa13 oligonucleotide interaction – biochemical, fluorescence polarization, labeled oligonucleotide, primary screen (AID 1185); details: Hoxa13:DNA binding, 15 min, higher = more signal, called active from +8 up or from −8 down
# [4] = blockers of DNA damage checkpoint Chk1 activation – imaging, HeLa, hydroxyurea, phospho-Chk1 antibody, percent positive cells, primary screen (AID 1186); details: hydroxyurea-induced phospho-Chk1 immunofluorescence imaging, higher = more signal
# [5] = blockers of DNA damage checkpoint Chk1 activation – imaging, HeLa, hydroxyurea, phospho-Chk1 nuclear intensity, primary screen (AID 1187); details: hydroxyurea-induced phospho-Chk1 immunofluorescence imaging, higher = more signal
# Sequence of Homeobox protein Hox-A13 (Mus musculus) (Q62424 whole entry, looked up): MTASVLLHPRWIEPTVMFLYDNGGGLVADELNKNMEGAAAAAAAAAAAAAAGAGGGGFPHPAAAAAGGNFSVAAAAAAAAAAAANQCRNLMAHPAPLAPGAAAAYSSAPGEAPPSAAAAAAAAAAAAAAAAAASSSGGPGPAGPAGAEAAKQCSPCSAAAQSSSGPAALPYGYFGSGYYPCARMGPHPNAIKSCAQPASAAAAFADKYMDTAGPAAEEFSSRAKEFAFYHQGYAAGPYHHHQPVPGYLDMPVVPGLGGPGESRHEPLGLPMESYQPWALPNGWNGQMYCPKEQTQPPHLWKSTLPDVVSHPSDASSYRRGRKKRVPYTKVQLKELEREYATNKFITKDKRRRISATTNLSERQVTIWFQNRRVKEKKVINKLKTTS
SMILES,composite z-score [1],composite z-score (XIP peptide (Xip251-270)),z-score [2],z-score [3],z-score [4],z-score [5]
COCCOC(=O)N1C(=O)[C@@]2(c3cc(C#CC4=CCCCC4)ccc31)[C@H](c1ccccc1OCCO)N1[C@H](c3ccccc3)[C@H](c3ccccc3)OC(=O)[C@H]1[C@@H]2C(=O)N1CCc2cc(OC)c(OC)cc2C1,3.26 (inactive),0.717,-1.68,2.38 (inactive),0.0575 (inactive),0.139 (inactive)
CO[C@H]1O[C@H](CO)[C@@H](OC(=O)Nc2ccc(Oc3ccccc3)cc2)[C@H](OC(=O)Nc2ccccc2-c2ccccc2)[C@@H]1OC(=O)Nc1ccccc1-c1ccccc1,0.356 (inactive),0.759,-2.39,-1.71 (inactive),-0.141 (inactive),-0.148 (inactive)
Cc1ccc(C(C)CC(O)C2C=CC3C(=O)N(c4ccccc4)C(=O)C3N2Nc2ccc(C(C)C)cc2)o1 (stereo not given),0.195 (inactive),0.691,0.0472,-3.2 (inactive),0.527 (inactive),0.482 (inactive)
CC(C)(C)OC(=O)CC[C@]1(C(=O)O)N=C(c2ccc(OCCCO)cc2)O[C@H]1c1ccccc1CN=[N+]=[N-],0.109 (inactive),0.405,-0.711,-4 (inactive),-0.287 (inactive),-0.499 (inactive)
CC=CC(O)C1C=CC2C(=O)N(c3ccccc3)C(=O)C2N1Nc1ccc([N+](=O)[O-])cc1 (stereo not given),0.542 (inactive),0.135,1.01,-3.01 (inactive),-0.263 (inactive),-0.973 (inactive)
Cc1ccc(F)cc1S(=O)(=O)N[C@@H]1CCN(Cc2ccc(Oc3ccccc3)cc2)C1,0.401 (inactive),-0.0723,-0.954,-5.64 (inactive),0.659 (inactive),0.735 (inactive)
Cc1ccc(S[C@]2(C(=O)NCC(F)(F)F)CC(=O)N(Cc3ccccc3)[C@@H]2c2ccc(CO)cc2)cc1,1.02 (inactive),0.5,-1.57,-3.77 (inactive),-0.336 (inactive),-0.603 (inactive)
C[C@]1(C(=O)O)c2ccccc2C(=O)N(Cc2ccccc2)[C@H]1c1ccc(CO)cc1,-0.339 (inactive),0.416,-0.393,-1.72 (inactive),-0.107 (inactive),0.194 (inactive)
COc1cc(OC)c(C(O)C2C=CC3C(=O)N(c4ccccc4)C(=O)C3N2Nc2ccc(C#N)cc2)cc1Br (stereo not given),3.12 (inactive),0.796,-0.365,-3.36 (inactive),-0.002 (inactive),-0.795 (inactive)
CCOc1cc(C(O)C2C=CC3C(=O)N(C4CCCCC4)C(=O)C3N2Nc2ccc(OC)cc2)ccc1O (stereo not given),0.0699 (inactive),0.486,-0.165,-3.99 (inactive),-0.509 (inactive),-0.813 (inactive)
C=C[C@@H](COC(C)=O)NS(=O)(=O)c1ccc(Br)cc1,0.0525 (inactive),0.113,0.4,0.34 (inactive),-0.249 (inactive),-0.227 (inactive)
COCCCNC(=O)[C@@]1(Sc2ccc(C)cc2)CC(=O)N(Cc2cc(C(F)(F)F)cc(C(F)(F)F)c2)[C@@H]1c1ccc(CO)cc1,0.451 (inactive),0.634,-0.0611,-0.737 (inactive),0.155 (inactive),0.0411 (inactive)
NCCCCCCNC(=O)[C@@H]1C[C@@H]2C(=O)N3CCC[C@H]3C(=O)N2[C@@H]1c1ccc(O)cc1,-0.386 (inactive),0.664,1.42,-2.07 (inactive),0.683 (inactive),0.289 (inactive)
O=C1O[C@@H](c2ccccc2)[C@@H](c2ccccc2)N2[C@@H](c3ccc(O)cc3)[C@]3(C(=O)Nc4ccc(C#CC5=CCCCC5)cc43)[C@@H](C(=O)N3CCN(c4ncccn4)CC3)[C@H]12,-0.168 (inactive),0.657,-1.97,0.676 (inactive),-0.0981 (inactive),-0.0223 (inactive)
C=CCC(OC(C)=O)[C@@H]1[C@@H](N(Cc2ccc(-c3ccccc3)cc2)C(=O)c2cccc3ccccc23)c2cc(OCCCO)ccc2N1C(=O)Cc1ccc2ccccc2c1 (stereo not given in full),-0.366 (inactive),0.579,-0.171,-1.26 (inactive),-0.8 (inactive),-0.493 (inactive)
